A selection: hits, their analogues and other compounds. The true share with any hit is near 5.2%.
Sfp inh = inhibitors of Bacillus subtilis Sfp phosphopantetheinyl transferase. Q9F4F7. Potency, µM, most hits filed as inhibitors. 310,000 compounds, 3.5% hits. Biochemical Sfp PPTase activity, qHTS;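 also: the enzyme is Sfp with the accession as filed and its product quenches rhodamine fluorescence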
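Step 1, compound plus 15 nM Sfp-PPTase, 15 min, room temperature. Step 2, add rhodamine-CoA (5 uM) and BHQ-2-YbbR (12.5 uM). Step 3, read 525/598 nm fluorescence at 0 and 30 min.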
PLK1 PBD inh = inhibitors of human PLK1 polo-box domain binding; 360,000 compounds, 2.8% hits; Plk1 PBD binding of FITC phosphopeptide, fluorescence polarization; P53350; AID 720504; Potency, µM, usual class: inhibitors; also: series mostly up to about 57 µM; nearly all actives have a fitted effect of over 65% in size
rTrxR1 inhibitor = blocks rat thioredoxin reductase 1; O89049; recombinant rTrxR1, NADPH fluorescence consumption, selenite substrate; Potency, µM (doses to about 114 µM), usual class: inhibitors; 390,000 compounds, 1% hits; AID 588453; also: nearly all actives have a fitted effect of over 65% in size
Target sequence (O89049 whole entry, looked up): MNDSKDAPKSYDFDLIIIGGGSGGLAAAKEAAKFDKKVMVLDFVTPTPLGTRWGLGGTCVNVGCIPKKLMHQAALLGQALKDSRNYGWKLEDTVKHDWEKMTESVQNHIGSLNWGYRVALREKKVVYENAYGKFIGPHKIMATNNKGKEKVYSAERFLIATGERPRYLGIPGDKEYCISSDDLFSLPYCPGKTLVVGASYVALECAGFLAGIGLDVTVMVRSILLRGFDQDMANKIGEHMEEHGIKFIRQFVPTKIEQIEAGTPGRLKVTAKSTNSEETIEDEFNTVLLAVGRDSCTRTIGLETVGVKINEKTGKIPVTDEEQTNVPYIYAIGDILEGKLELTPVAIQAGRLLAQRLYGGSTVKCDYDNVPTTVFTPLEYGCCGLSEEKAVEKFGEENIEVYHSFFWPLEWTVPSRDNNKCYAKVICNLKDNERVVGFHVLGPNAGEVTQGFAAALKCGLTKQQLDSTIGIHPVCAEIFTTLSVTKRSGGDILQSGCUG
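Rat TrxR1 (90 nM in the dispensed reagent) was pre-reduced with 400 uM NADPH for 5 min at room temperature, then incubated with compound for 15 min. After 400 uM selenite was added, NADPH fluorescence (Ex 340/Em 450 nm) was followed for 8 min.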
TrxR1 substrate = rat thioredoxin reductase 1 substrate activity. purified TrxR1 substrate turnover, NADPH consumption readout. Potency, µM (top dose mostly 114 µM). O89049. 390,000 compounds, 0.01% hits. AID 588456; also: nearly all actives have a fitted effect of over 50% in size
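Rat TrxR1, dispensed at 90 nM, was prereduced with 400 uM NADPH (final) for 5 min at ~22 deg C, then incubated with compound 15 min before 400 uM selenite. A first-read NADPH fluorescence drop versus no-compound background flagged substrates.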
VDR inh = blocks the human vitamin D receptor | Potency, µM, hits mostly inhibitors | VDR-SRC2-3 peptide fluorescence polarization, 2 h | 400,000 compounds, 0.93% hits | P11473
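Reagent solutions, kept cold and dark, are dispensed first; compounds are then pinned in at 23 nl, plates briefly spun, and incubated 2 h at ambient temperature. Inhibition of VDR–SRC2-3 peptide binding is read by fluorescence polarization.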
mIDH1 inhibitor = inhibitors of human mutant IDH1 R132H | AID 602179 | IDH1-R132H enzyme, NADPH consumption, diaphorase/resazurin fluorescence | O75874 | 390,000 compounds, 0.093% hits | Potency, µM (doses to about 76.6 µM), hits mostly inhibitors; also: nearly all actives have a fitted effect of over 65% in size
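IDH1-R132H (0.5 ug/mL dispensed) in pH 7.5 Tris buffer was preincubated 30 min with compound, then given a substrate mix of 0.016 mM NADPH and 2 mM alpha-KG for 80 min at room temperature; remaining NADPH was read by diaphorase/resazurin fluorescence.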
Large screens that a line does not name were inactive; ! = not active in a repeat. Calls follow the shape of the dose curve; as a rule, active = well fitted curve in the direction sought with a large enough effect; inconclusive = small, poorly fitted or top-dose-only effect, or another doubt; inactive = no such curve, though single readings can be large; an effect the other way counts as inactive or inconclusive.

O=C(CNC(=O)c1ccccc1F)Nc1ccc2c(c1)OCO2	none (no result: Sfp inh)
COc1cc(Cl)c(NC(=O)CN(C)S(=O)(=O)c2ccc3c(c2)CCCC(=O)N3)c(OC)c1	none (no result: Sfp inh, PLK1 PBD inh)
O=C(c1ccco1)N1CCN(C(=O)c2cc(-c3ccccn3)nc3ccc(Cl)cc23)CC1	Sfp inh 16µM, PLK1 PBD inh inconclusive, rTrxR1 inhibitor inconclusive
Cc1ccc(S(=O)(=O)N2CCCc3cc(NC(=O)c4c(F)cccc4F)ccc32)cc1	PLK1 PBD inh 27µM
CCOc1ccc(C(c2c(O)nc(SC)[nH]c2=O)c2c(O)nc(SC)[nH]c2=O)cc1	PLK1 PBD inh 24µM, rTrxR1 inhibitor 28µM, VDR inh inconclusive (no result: Sfp inh)
COc1cc(/C=c2\s/c(=C(/C#N)C(=O)N3CCCC3)n(-c3ccccc3)c2=O)ccc1O	none
CCn1c(=O)cc(OCC(=O)NC(C)c2ccc3c(c2)OCCO3)c2ccccc21 (stereo not drawn)	PLK1 PBD inh 27µM
O=C(c1c(O)c2ccc(Cl)cc2[nH]c1=O)C1CC1	Sfp inh 45µM! (no result: PLK1 PBD inh, rTrxR1 inhibitor, TrxR1 substrate, mIDH1 inhibitor)
COc1cc(C(c2sc3nc(C)nn3c2O)N2CCC3(CC2)OCCO3)cc(OC)c1OC (stereo not drawn)	PLK1 PBD inh 2.99µM
Nc1nc(CN2CCCCCC2)nc(Nc2ccccc2)n1	rTrxR1 inhibitor 15.8µM
CC(=O)c1ccc(N2C(=NC(=O)COc3ccccc3)SC3CS(=O)(=O)CC32)cc1 (stereo not drawn)	none
COc1ccccc1CNC(=O)C(C)c1ccc([N+](=O)[O-])cc1 (stereo not drawn)	none
O=C(O)c1cccc(-c2ccc(/C=c3/sc4nc5ccccc5n4c3=O)o2)c1	Sfp inh inconclusive
Oc1c(Br)cc(C2N=C(c3ccccc3)NO2)cc1Br (stereo not drawn)	PLK1 PBD inh 12µM, rTrxR1 inhibitor inconclusive
COC(C/C=C/C(=O)COCc1ccccc1)OC	rTrxR1 inhibitor inconclusive, VDR inh inconclusive
CCOc1cc(C(=O)Nc2cc3c(cc2N2CCOCC2)n(C)c(=O)n3C)cc(OCC)c1OCC	PLK1 PBD inh 13µM
COc1cc(N)c(N)cc1OC	none (no result: Sfp inh, PLK1 PBD inh, VDR inh, mIDH1 inhibitor)
Cc1cc(C(=O)N/N=C2/CC(C)CC(C)(C)C2)c(C)o1 (stereo not drawn)	PLK1 PBD inh 21µM
O=S(=O)(O)c1cc(O)c2ccc(Nc3ccccc3)cc2c1	PLK1 PBD inh 11µM (no result: Sfp inh)
CCN(c1ccccc1)c1nc(N)nc(C#N)n1	none (no result: Sfp inh, PLK1 PBD inh, mIDH1 inhibitor)
CCCn1c(SCC(=O)Nc2cc(S(=O)(=O)N3CCOCC3)ccc2OC)n[nH]c1=O	Sfp inh 39.8µM, PLK1 PBD inh 29.9µM
Cc1cc(S(N)(=O)=O)c(N)c(S(N)(=O)=O)c1	none
Cc1oc(-c2ccccc2F)nc1CS(=O)CC(=O)NC(C)C (stereo not drawn)	rTrxR1 inhibitor 40µM (no result: Sfp inh, PLK1 PBD inh)
N#CCCn1cc(C(=O)NCc2ccccc2)c(-c2cccs2)n1	none
C[C@H](CCC(=O)O)C1CC[C@H]2C3CC[C@@H]4C[C@H](O)CC[C@]4(C)C3C[C@H](O)[C@]12C (stereo partly drawn)	none (no result: PLK1 PBD inh, rTrxR1 inhibitor, TrxR1 substrate, mIDH1 inhibitor)

Source: PubChem BioAssay
